Screens (PubChem)
Shown is part of a subset that was picked to be rich in hits.
TTR transcr act: increases transthyretin transcription; SH-SY5Y TTR promoter Gaussia luciferase, luminescence; 100% = recombinant luciferase protein wells; activation, % at 16.7 µM; 92,000 compounds, 1.3% hits;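 active = activation above the mean of all tested compounds plus 3 SD, cut at about 9.5% in these data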;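 note: cells exposed to compounds for one day before reading; 0% = median of all test compound wells on the plate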
TTR inh HuH7: HuH7 TTR transcription inhibition, counter-screen; shares compounds with TTR transcr act; HuH7 TTR promoter-Gaussia luciferase reporter, luminescence; inhibition, % at 16.7 µM; 1,100 compounds, 4% hits;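 active = average inhibition above the solvent-only control wells' mean plus 3 SD, cut at about 15% in these data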;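 note: 0% = cells with DMSO only and 100% = cells with inhibitor control FD; inhibitors lower well luminescence so higher value means more inhibition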
TTR act confirm: confirmation of human transthyretin transcription activators; 1,100 tested, under 10 active; shares compounds with TTR transcr act; SHSY5Y TTR promoter Gaussia luciferase, luminescence; 100% = purified Lucia enzyme wells, no cells; activation, % at 16.7 µM; AID 1117280;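 active = mean activation above a set limit taken from the earlier primary screen, cut at about 11% in these data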;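 note: 0% = DMSO-treated cells and 100% = recombinant Lucia luciferase without cells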
* marks the source's active call; other numbers are inactive results.

SMILES | TTR transcr act | others
Nc1c(C(=O)NCC(O)c2ccccc2)cnn1-c1ccccc1 (stereo not drawn) | 0
O=S1(=O)c2ccc(N3CCC[C@@H]3CO)cc2O[C@H]2CCN1C2 | 0
CS(=O)(=O)N(CC(=O)N/N=C/c1cc([N+](=O)[O-])ccc1Cl)c1ccccc1 | 1
Cc1cc(C(=O)N/N=C/C=C/c2ccccc2)n[nH]1 | -2
Cc1ccc(C)c(SCC(=O)NCc2ccco2)c1 | 0
CCc1cc2c(SCC(=O)C(C#N)=C3N(C)c4ccccc4N3C)ncnc2s1 | 9.9* | TTR inh HuH7=-29;TTR act confirm=0
COC(=O)C1CN(CCc2ccccc2)CCS(=O)(=O)N1Cc1ccc(OC)cc1 (stereo not drawn) | 2
CC(C)NC(=S)NC(=O)/C=C/c1cccc2ccccc12 | 17* | TTR inh HuH7=-4;TTR act confirm=-1
Cc1ccc(/C=N/NC(=O)c2n[nH]c3c2CCCC3)cc1 | -2
O=C(OCc1cn(Cc2ccc(F)cc2)nn1)N1CCCC1 | 0
C[C@@H]1CN([C@H](C)CO)C(=O)c2cc(Br)cnc2O[C@H]1CN(C)Cc1ccccc1F | 2
CCCCNC(=O)C[C@@H]1C(=O)N(CCc2ccc(Cl)cc2)C2=CCCCC[C@]21C(=O)OC | 1
Cc1nc(C(=O)NNC(=O)Nc2ccc(Cl)cc2)cs1 | 4
O=C(CCCSc1nc2ccccc2[nH]1)Nc1ccccc1 | 0
COc1ccc2c(c1)NC(=O)[C@@]2(CCN1C(=O)c2ccccc2C1=O)c1[nH]c2ccccc2c1CCN1C(=O)c2ccccc2C1=O | -2
S=C(Nc1ccccc1I)OC1CCC12CCC(c1ccccc1)CC2 (stereo not drawn) | 4
CCCCOc1ccc(C(=O)n2ccc3ccc(-c4ccc5ccn(Cc6ccc(OC)cc6)c5c4)cc32)cc1 | -1
O=C(NC(=O)N1CCCC1)c1csnn1 | 2
COCCN1C(=O)CCC1(C)C(=O)NC(C)(C)C (stereo not drawn) | 0
Cc1[nH]c2ccccc2c1C(=O)CN1CCCC1 | 0
CC(C)c1cc(-c2cc(-c3ccc(Cl)cc3)on2)nc(NC2CCCC2)n1 | 0
COc1ccc(Cn2ccc3ccc(-c4ccc5ccn(Cc6ccc(OC)cc6)c5c4)cc32)cc1 | -1
O=C(CCS(=O)(=O)c1ccc(Br)cc1)N1CCN(Cc2ccccc2)CC1 | -1
C=CCC1c2cccc(C(=O)O)c2C(=O)N1c1ccc(F)cc1 (stereo not drawn) | 12* | TTR inh HuH7=8;TTR act confirm=0
CCC[C@H]1[C@@H](OC(=O)NCc2cccnc2)CC[C@@]23CCCN2C(=O)CCC[C@@H]13 | 2
SMILES | TTR transcr act | others
O=C(COc1ccc(-n2cnnn2)cc1)Nc1ccc(F)c(F)c1 | 13* | TTR inh HuH7=-18;TTR act confirm=1
CCCC1CCC2(CC1)CCC2OC(=S)Nc1ccccc1C(F)(F)F (stereo not drawn) | 0
COC(=O)[C@]12C[C@H](CC(=O)N3CCOCC3)C(=O)N(Cc3cccc4ccccc34)C1=C[C@H](COCc1ccccc1)O[C@@H]2C | 1
O=S1(=O)c2ccc(N3CCC[C@H]3CO)cc2O[C@@H]2CCN1C2 | 0
Cc1cc(Br)cc2c1N(C)C(=O)C2(c1ccc(O)cc1)c1ccc(O)cc1 | 47* | TTR inh HuH7=-5;TTR act confirm=2
C1=CC2CCC1ON2c1ccccc1 (stereo not drawn) | 17* | TTR inh HuH7=-4;TTR act confirm=0
COC(=O)[C@@H]1[C@H](O[Si](C)(C)C(C)(C)C)C2OC2C[C@H]1S(=O)(=O)c1ccccc1 (stereo partly drawn) | -1
COc1cccc(C2CC(=O)Nc3n[nH]c(-c4ccccc4)c32)c1OC (stereo not drawn) | 1
Cc1ccc2c(N)c(C#N)sc2n1 | 27*
O=S(=O)(N[C@@H]1CCCC[C@@H]1N1CCOCC1)c1ccc(Cl)cc1 | -1
COC(=O)c1cc(NC(=O)c2c(C)noc2C)ccc1N1CCOCC1 | -1
O=S(=O)(c1ccc(SCCOc2ccc(Br)cc2)nc1)N1CCCC1 | -2
COc1ccc(N2CCN(C(=O)c3ccc4c(c3)OCO4)CC2)cc1 | 21* | TTR inh HuH7=-13;TTR act confirm=1
COc1ccccc1NC(=O)O[C@@H]1CC[C@@]23CCCN2C(=O)CCC[C@H]3C1 | 0
C[C@@H]1CCCCO[C@@H](CN(C)S(=O)(=O)c2ccc(F)cc2)[C@@H](C)CN([C@H](C)CO)C(=O)c2cc(N(C)C)ccc2O1 | -1
Cc1ccc(CN2CCCCC(NC(=O)Nc3ccccc3-c3ccccc3)C2=O)cc1 (stereo not drawn) | -2
O=C(Cc1cccc(NC(=O)C2CCCN(C(=O)C3CC3)C2)c1)Nc1ccc(C(=O)N2CCCCC2)cc1 (stereo not drawn) | 1
CN(C)c1cc(Nc2ccc(O)cc2)c([N+](=O)[O-])c2nonc12 | 6
CCOC(=O)[C@@]12CCCC=C1N(CCc1ccc(Cl)cc1)C(=O)[C@H]2CC(=O)NCCCCc1ccccc1 | -1
